In PMC4552634, “A New Set of Chemical Starting Points with Plasmodium falciparum Transmission-Blocking Potential for Antimalarial Drug Discovery” (PLoS ONE, 2015):
Screen size: about 13,000 compounds; about 3,200 (25%) showed an effect of 50% or more. The list shows a part of the results.

What follows are compounds tested on P. falciparum stage V gametocytes. Settings: 48 h, 5 µM; inhibitor.
Design: BacTiter-Glo ATP luminescence viability of purified stage V gametocytes in 384-well plates, per cent inhibition versus DMSO

Row | SMILES | % Inhibition [%]
1 | Cc1cccc2nc(-c3cccc(-c4cccc(NC(=O)NC5CC5c5ccccc5)c4)c3)[nH]c12 (stereo not shown) [TCMDC-133254] | -21.78
2 | Cc1[nH]c(C)c(-c2ccc(Oc3cc(Cl)cc(Cl)c3)cc2)c(=O)c1Cl [TCMDC-137391] | 69.19
3 | CCCCCCN1CCCN(Cc2ccc(C(=O)Nc3ccc(CC)cc3)cc2)CC1 [TCMDC-136450] | 13.19
4 | CCNc1cc(C(=O)NC(Cc2ccccc2)C(O)CNC(C)(C)CCCC(C)C)c(F)c(N2CCCS2(=O)=O)c1 (stereo not shown) [TCMDC-135210] | 12.17
5 | COc1ccccc1NC(=O)Nc1cccc(-c2ccc(-c3nc4ccc(C(F)(F)F)cc4[nH]3)cc2)c1 [TCMDC-133203] | -14.42
6 | CSc1cccc(Nc2nc3ccc(S(=O)(=O)NC(C)C(C)C)cc3n2[C@H](C)C(C)(C)C)c1 (stereo partly drawn) [TCMDC-136239] | -63.84
7 | Oc1cccc(Nc2ccnc3cc(-c4nccs4)ccc23)c1 [TCMDC-138297] | -47.13
8 | CCn1cc(C=C2Oc3c(ccc(O)c3CN3CCCCC3)C2=O)c2ccccc21 [TCMDC-124888] | 37.53
9 | CC(C)(C)c1nn(-c2ccccc2)c2[nH]c(=O)c(CNCc3ccc4c(c3)OCO4)cc12 [TCMDC-123910] | 11.81
10 | CS(=O)(=O)c1ccc(CNCc2ccc(-c3cccc(-c4nc5ccccc5[nH]4)c3)cc2)cc1.O=C(O)C(F)(F)F [TCMDC-132557] | -11.29
11 | O=C(Nc1ccc(Oc2ccc(OC(F)(F)F)cc2)cc1)c1ccco1 [TCMDC-124049] | 6.868
12 | c1ccc(C(OCCC2CCN(Cc3cccnc3)CC2)c2ccccc2)cc1 [TCMDC-136045] | 0.3767
13 | N#Cc1ccc(N(CCOc2ccc(Cl)c(F)c2)Cc2ccccc2C(F)(F)F)cc1C(F)(F)F [TCMDC-132797] | -6.991
14 | O=C(/C=C/c1ccc(F)c(C(F)(F)F)c1)N1CCC(CN2CCC(c3c[nH]c4ccccc34)CC2)CC1 [TCMDC-140384] | -23.83
15 | CN(C)CCN(C)Cc1ccc(-c2ccc(NC(=O)c3cccc(C#N)c3)cc2)cc1 [TCMDC-132597] | -16.52
16 | CC(=O)c1cccc(NC(=O)C2c3ccccc3C(=O)N(CC(C)C)C2c2cccs2)c1 (stereo not drawn) [TCMDC-124756] | 54.72
17 | COc1cc(N)c(Cl)cc1C(=O)NCC1CCN(c2nc(C)cc(C)n2)CC1 [TCMDC-124850] | 17.19
18 | CCCCCN(C(=O)Nc1cc(C(F)(F)F)cc(C(F)(F)F)c1)C(C)c1nc2ccccc2c(=O)n1CC (stereo not shown) [TCMDC-124043] | -29.97
19 | C#CC[C@@H](NC(N)=O)C(=O)O [TCMDC-131404] | -1.405
